From PubChem BioAssay (NCATS) come the findings set out here.

Records with an inconclusive call do not appear. Active and inactive are the calls of the source. Unless noted, the call rests on the fitted dose curve; in most records, active means well fitted curve in the direction sought with a large enough effect; inconclusive means small, poorly fitted or top-dose-only effect, or another doubt; inactive means no such curve, though single readings can be large; an effect the other way counts as inactive or inconclusive.

Test [1] deals with M-phase phosphoprotein 8 (Homo sapiens) (UniProt Q99549). Briefly: qHTS Validation Assay for Inhibitors for MPP8 Chromodomain Interactions with Methylated Histone Tails (AID 488949).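 Further: AlphaScreen signal from MPP8 chromodomain bound to biotinylated H3K9me3 peptide; top concentration of the series differs between compounds; on the % scale 0 is the no-effect control and ±100 the full control effect; nearly all actives have a fitted effect of over 55% in size.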 The procedure, abridged:
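AlphaScreen read-out: streptavidin donor and nickel chelate acceptor beads (final 10 ug/mL), 30 min in the dark at RT. Complex of 50 nM MPP8 and 50 nM b-H3(1-18)K9me3 peptide had been exposed to compounds for 30 min beforehand.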

The target in test [2] is Chromobox protein homolog 1 (Homo sapiens) (UniProt P83916). The experiment in a line: qHTS Validation Assay for Inhibitors of HP1-beta Chromodomain Interactions with Methylated Histone Tails (AID 488953).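 Further: loss of AlphaScreen luminescence from HP1-beta binding biotinylated H3K9me3 peptide; series mostly up to about 110 µM; on the % scale 0 is the no-effect control and ±100 the full control effect; nearly all actives have a fitted effect of over 50% in size.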 In a few lines:
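HP1-beta (50 nM) preformed 30 min with biotinylated H3(1-18)K9me3 peptide (50 nM) in PBS pH 7.4, 0.01% Tween-20. Compounds added for 30 min at room temperature. Complex disruption read by AlphaScreen with streptavidin donor/nickel chelate acceptor beads (10 ug/mL each).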

The target in test [3] is Methanococcus maripaludis chaperonin (MmCpn) (UniProt Q6LX38). Briefly: High-Throughput Screening for Modulators of Cytosolic Chaperonin Activity: MmCpn Primary Screen (AID 488978). Further: 0% is about no effect. The procedure, abridged: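 ADP formation read by HTRF Transcreener, 665/590 nm emission after 320 nm excitation. Enzyme: archaeal chaperonin at 50 nM final; substrate ATP 30 uM final; 10 min, 37C, after 5 min compound preincubation at RT.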

Test [4] has as its target Transient receptor potential cation channel subfamily V member 1 (Homo sapiens) (UniProt Q8NER1). The experiment in a line: HTS Assay for Compounds that Act as Enhancers of the Vanilloid Receptor 1 (AID 488979). Further: 0% is about no effect. The procedure, abridged:
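Calcium influx kinetics via Fluo-8 (480/520 nm) in TRPV1-expressing cells, 2000/well cultured overnight at 35.5C. Compound-alone read 3 min (agonist phase), followed by EC20 capsaicin challenge for 2 min (enhancer phase).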

For test [5], the target named is D(1A) dopamine receptor (Homo sapiens) (UniProt P21728). The experiment in a line: HTS Assay for Allosteric Agonists of the Human D1 Dopamine Receptor: Primary Screen for Agonists (AID 488981). Further: 0% is about no effect. The procedure, abridged:
(§1)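 Calcium flux in an inducible, force-coupled HEK293 Trex D1 line (overnight at 30 C): agonist mode is the 180 s kinetic read after compound; potentiator mode is the following 180 s read after dopamine at EC20.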

Test [6] shares this target. Briefly: HTS Assay for Allosteric Agonists of the Human D1 Dopamine Receptor: Primary Screen for Antagonists (AID 488983).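 Further: calcium flux response to an EC80 dopamine challenge measured with no-wash dye; on the % scale 0 is the no-effect control and ±100 the full control effect; nearly all actives have a fitted effect of over 65% in size.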 In a few lines: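 Tetracycline-induced HEK293 T-REx D1 line, force-coupled to calcium flux, read with no-wash calcium dye. Compound added after 10 s baseline, read 180 s for agonism, then EC80 dopamine added and read a further 180 s.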
Test [7] is described as follows: Validation screen for small molecules that induce genotoxicity in human embryonic kidney (HEK293T) cells expressing luciferase-tagged ELG1 (AID 493106). Further: 0% is about no effect. The procedure, abridged:
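HEK293T cells expressing luciferase-tagged ELG1, 2,000 cells/well, exposed to compound 16 hr at 37 °C, 5% CO2. Luciferase read after ONE-Glo, 30 min at room temperature; increased signal indicates genetic stress.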

The target in test [8] is ATPase family AAA domain-containing protein 5 (Homo sapiens) (UniProt Q96QE3). Briefly: Validation screen for small molecules that inhibit ELG1-dependent DNA repair in human embryonic kidney (HEK293T) cells expressing luciferase-tagged ELG1 (AID 493107).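 Further: cells co-treated with the DNA-damaging agent 5-fluorouridine alongside compound; series mostly up to about 46 µM; on the % scale 0 is the no-effect control and ±100 the full control effect; inhibitors lower the ELG1-luciferase luminescence signal; nearly all actives have a fitted effect of over 70% in size.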 The procedure, abridged:
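HEK293T cells expressing luciferase-tagged ELG1, 2,000 per well, treated with 5-fluorouridine plus compound for 16 h at 37 C. ONE-Glo luminescence after 30 min at room temperature reports ELG1 reporter level.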

Test [9] concerns the target Thyrotropin-releasing hormone receptor (Homo sapiens) (UniProt P34981). Briefly: qHTS for Small Molecule Agonists and Allosteric Enhancers of Human TRH Receptor: Validation Screen for Agonists (AID 493127;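 active means calcium activation more than 3 SD above the typical response in the agonist read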; further: 0% is about no effect). The note with it: TRH receptor agonist cell assay; at 2 µM; stronger effect = higher value. In a few lines: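 TRHR cells loaded with fluo-8 calcium dye; FDSS kinetic fluorescence (Ex 480/Em 530) read at 1 s/cycle after 23 nL compound addition. Agonist-mode calcium response recorded before the 10 nM TRH (EC20) addition.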

Test [10] can be described thus: Nrf2 qHTS screen for inhibitors: Validation (AID 493153; active means well fitted inhibition curve with a large enough effect in the main read-out, with a control signal flat, not every such curve was filed as active). The note with it: viability change: measured here: cytotoxicity max response. The procedure, abridged: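 A549 cells carrying ARE-firefly luciferase reporter, 5000 cells/well in 5% FBS OPTI-MEM, treated with compound over a concentration series for 18-24 h at 37 C. Luciferase luminescence gave Nrf2 activity; CellTiter-Fluor fluorescence gave viability.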

Test [11] concerns the target Galactokinase (Homo sapiens) (UniProt P51570). Briefly: qHTS Validation Assay for Inhibitors of Human Galactokinase (GALK) (AID 493189). Further: 0% is about no effect. The procedure, abridged:
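Luminescence from leftover ATP (Kinase-Glo Plus, 10 min) served as read-out after a 1 h room-temperature reaction of 5 nM GALK, 100 uM galactose and 35 uM ATP at pH8.0.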

The nature of test [12]: Validation screen for small molecules that induce DNA re-replication in SW480 colon adenocarcinoma cells (AID 504364). Further: 0% is about no effect. In a few lines: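 SW480 cells (250/well) exposed 48 h at 37 C, 5% CO2, then Hoechst-stained 40 min. Nuclear DNA content imaged by fluorescence scanning (405 nm excitation, 500-530 nm emission); re-replication scored as increased nuclei with elevated intensity.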

The target of test [13] is Peptidyl-prolyl cis-trans isomerase NIMA-interacting 1 (Homo sapiens) (UniProt Q13526). The experiment in a line: qHTS Validation Assay to Find Inhibitors of Pin1 (AID 504536; active means well fitted inhibition curve with a large enough effect in the polarisation, with a control signal flat, not every such curve was filed as active; the % refers to the polarisation;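 further: 0% = full Pin1 enzyme wells and -100% = no-enzyme wells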). The procedure, abridged:
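Fluorescence polarization competition: compounds (titration) displace HiFluor-488-labeled Pin1-1b peptide from Pin1 (0.3 uM final) in pH 7.5 HEPES buffer with DTT, 10 min at room temperature; %Activity normalized to no-enzyme wells, curves fitted.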

Test [14] addresses Phosphoglycerate kinase, glycosomal (Trypanosoma brucei brucei) (UniProt P07378). Briefly: qHTS Validation Assay to Find Inhibitors of Phosphoglycerate Kinase (AID 504547).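 Further: control wells lack PGK and mark full inhibition.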 The procedure, abridged: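 Inhibition of the enzyme is judged by a Kinase-Glo Plus luminescent signal following a one-hour incubation at room temperature. Because 1,3-BPG is unstable, it is made in situ by GAPDH at 100nM final; no-PGK wells define the baseline.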

Test [15] addresses phosphoglycerate mutase (Leishmania major) (UniProt Q4Q090). Briefly: qHTS Validation Assay to Find Inhibitors of Phosphoglycerate Mutase (AID 504548). Further: series mostly up to about 58 µM; on the % scale 0 is the no-effect control and ±100 the full control effect. The procedure, abridged:
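Lm PGAM at 1.25 nM final with substrate in 100 mM TEA pH 7.6, 5 mM MgCl2, 0.01% Tween-20; 45 min at room temperature. Kinase-GloPlus added, 10 min, end-point luminescence read.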

Test [16] in a line: Inducers of the Endoplasmic Reticulum Stress Response (ERSR) in human glioma: Validation (AID 504836). Further: 0% is about no effect. The procedure, abridged:
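ERSR induction read as luciferase luminescence (Bright-Glo, 10 min at room temperature) in stably transfected human U87-MG glioma cells exposed to compounds for 16 h, using GRP78 as sensor.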

For test [17], the target named is ATP-dependent 6-phosphofructokinase (Trypanosoma brucei brucei) (UniProt O15648). Briefly: qHTS Assay to Find Inhibitors of T. brucei phosphofructokinase: hit validation (AID 492961).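 Further: luminescence reports ADP formed as PFK phosphorylates fructose-6-phosphate with ATP; series mostly up to about 51 µM; on the % scale 0 is the no-effect control and ±100 the full control effect.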 In a few lines: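 ADP-Glo luminescence read-out of ADP formed by 1.25 nM PFK from 0.1 mM ATP and 0.5 mM F6P (TEA pH 8.0, 45 min, RT). Compounds titrated; activity normalized to no-enzyme and full-enzyme controls.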

For test [18], the target named is Thyrotropin receptor (Homo sapiens) (UniProt P16473). Briefly: qHTS Assay for Antagonists of the Thyroid Stimulating Hormone Receptor (AID 488980). Further: series mostly up to about 58 µM; 0% is about no effect. The procedure, abridged:
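TSHR-HEK293 cells; 70 uM RO 20-1724 PDE inhibitor; compound + EC80 TSH (4 nM final); anti-cAMP cryptate antibody/cAMP-d2 in lysis buffer, 30 min RT; HTRF 665/620 nm read.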

Test [19] addresses D(1A) dopamine receptor (Homo sapiens) (UniProt P21728). Briefly: HTS Assay for Allosteric Agonists of the Human D1 Dopamine Receptor: Primary Screen for Potentiators (AID 488982). Further: 0% is about no effect. In a few lines: as §1

Chain of Thyrotropin-releasing hormone receptor (Homo sapiens) (P34981 whole entry, looked up): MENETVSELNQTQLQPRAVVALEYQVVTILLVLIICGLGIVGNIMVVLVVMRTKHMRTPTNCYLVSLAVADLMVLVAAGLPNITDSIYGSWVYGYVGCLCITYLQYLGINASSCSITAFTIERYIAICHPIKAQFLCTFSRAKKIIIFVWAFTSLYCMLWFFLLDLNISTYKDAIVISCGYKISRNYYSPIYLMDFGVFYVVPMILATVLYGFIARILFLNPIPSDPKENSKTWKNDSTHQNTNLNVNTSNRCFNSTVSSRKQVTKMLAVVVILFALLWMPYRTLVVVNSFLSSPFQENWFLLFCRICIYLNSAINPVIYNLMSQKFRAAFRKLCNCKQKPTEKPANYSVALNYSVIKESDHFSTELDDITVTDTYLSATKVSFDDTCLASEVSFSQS
Chain of Galactokinase (Homo sapiens) (P51570 whole entry, looked up): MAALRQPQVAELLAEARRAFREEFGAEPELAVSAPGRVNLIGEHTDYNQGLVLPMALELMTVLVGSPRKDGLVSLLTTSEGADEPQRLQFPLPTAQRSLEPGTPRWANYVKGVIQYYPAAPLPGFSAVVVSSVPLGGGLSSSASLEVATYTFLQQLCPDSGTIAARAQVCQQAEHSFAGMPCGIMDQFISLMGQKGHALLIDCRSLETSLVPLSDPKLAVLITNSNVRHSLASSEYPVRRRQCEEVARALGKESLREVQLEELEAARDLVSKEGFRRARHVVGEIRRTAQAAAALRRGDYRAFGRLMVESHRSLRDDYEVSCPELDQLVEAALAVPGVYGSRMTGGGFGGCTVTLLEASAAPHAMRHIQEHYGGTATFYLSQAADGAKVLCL
Chain of M-phase phosphoprotein 8 (Homo sapiens) (Q99549 whole entry, looked up): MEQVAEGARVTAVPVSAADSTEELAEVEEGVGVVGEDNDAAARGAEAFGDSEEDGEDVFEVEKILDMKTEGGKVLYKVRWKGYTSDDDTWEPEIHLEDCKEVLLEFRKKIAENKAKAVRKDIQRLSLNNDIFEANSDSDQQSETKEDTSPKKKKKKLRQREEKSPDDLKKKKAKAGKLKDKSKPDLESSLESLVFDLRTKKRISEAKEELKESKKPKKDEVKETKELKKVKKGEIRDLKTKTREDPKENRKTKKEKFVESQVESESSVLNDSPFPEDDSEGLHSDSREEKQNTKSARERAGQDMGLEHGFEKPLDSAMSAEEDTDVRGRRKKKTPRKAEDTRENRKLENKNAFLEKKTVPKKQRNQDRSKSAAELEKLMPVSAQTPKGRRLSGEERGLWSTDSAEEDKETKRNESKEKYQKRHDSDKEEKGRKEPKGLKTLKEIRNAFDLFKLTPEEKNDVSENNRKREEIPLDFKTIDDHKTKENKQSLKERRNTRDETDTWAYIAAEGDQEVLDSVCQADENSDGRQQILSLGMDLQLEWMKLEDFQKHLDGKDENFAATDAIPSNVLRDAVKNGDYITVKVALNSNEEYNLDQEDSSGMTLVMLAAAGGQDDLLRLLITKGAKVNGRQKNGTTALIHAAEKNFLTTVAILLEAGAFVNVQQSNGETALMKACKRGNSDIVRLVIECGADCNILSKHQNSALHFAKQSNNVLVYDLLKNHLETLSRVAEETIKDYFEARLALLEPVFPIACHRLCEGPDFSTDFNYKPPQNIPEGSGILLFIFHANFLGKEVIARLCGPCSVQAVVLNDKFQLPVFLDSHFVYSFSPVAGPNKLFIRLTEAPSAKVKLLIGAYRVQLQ
Chain of D(1A) dopamine receptor (Homo sapiens) (P21728 whole entry, looked up): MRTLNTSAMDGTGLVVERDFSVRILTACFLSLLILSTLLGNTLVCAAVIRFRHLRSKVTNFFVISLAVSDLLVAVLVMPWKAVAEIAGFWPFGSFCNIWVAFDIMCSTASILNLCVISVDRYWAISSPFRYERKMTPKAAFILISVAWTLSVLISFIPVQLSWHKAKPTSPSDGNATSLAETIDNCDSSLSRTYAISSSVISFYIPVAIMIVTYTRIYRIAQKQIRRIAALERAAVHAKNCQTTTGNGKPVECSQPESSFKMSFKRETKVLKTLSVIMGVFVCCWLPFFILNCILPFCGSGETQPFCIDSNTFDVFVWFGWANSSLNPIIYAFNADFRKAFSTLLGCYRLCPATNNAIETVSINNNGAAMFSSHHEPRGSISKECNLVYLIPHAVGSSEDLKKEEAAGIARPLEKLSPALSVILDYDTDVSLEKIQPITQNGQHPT
Chain of ATPase family AAA domain-containing protein 5 (Homo sapiens) (Q96QE3 whole entry, looked up, the tested form may be a part): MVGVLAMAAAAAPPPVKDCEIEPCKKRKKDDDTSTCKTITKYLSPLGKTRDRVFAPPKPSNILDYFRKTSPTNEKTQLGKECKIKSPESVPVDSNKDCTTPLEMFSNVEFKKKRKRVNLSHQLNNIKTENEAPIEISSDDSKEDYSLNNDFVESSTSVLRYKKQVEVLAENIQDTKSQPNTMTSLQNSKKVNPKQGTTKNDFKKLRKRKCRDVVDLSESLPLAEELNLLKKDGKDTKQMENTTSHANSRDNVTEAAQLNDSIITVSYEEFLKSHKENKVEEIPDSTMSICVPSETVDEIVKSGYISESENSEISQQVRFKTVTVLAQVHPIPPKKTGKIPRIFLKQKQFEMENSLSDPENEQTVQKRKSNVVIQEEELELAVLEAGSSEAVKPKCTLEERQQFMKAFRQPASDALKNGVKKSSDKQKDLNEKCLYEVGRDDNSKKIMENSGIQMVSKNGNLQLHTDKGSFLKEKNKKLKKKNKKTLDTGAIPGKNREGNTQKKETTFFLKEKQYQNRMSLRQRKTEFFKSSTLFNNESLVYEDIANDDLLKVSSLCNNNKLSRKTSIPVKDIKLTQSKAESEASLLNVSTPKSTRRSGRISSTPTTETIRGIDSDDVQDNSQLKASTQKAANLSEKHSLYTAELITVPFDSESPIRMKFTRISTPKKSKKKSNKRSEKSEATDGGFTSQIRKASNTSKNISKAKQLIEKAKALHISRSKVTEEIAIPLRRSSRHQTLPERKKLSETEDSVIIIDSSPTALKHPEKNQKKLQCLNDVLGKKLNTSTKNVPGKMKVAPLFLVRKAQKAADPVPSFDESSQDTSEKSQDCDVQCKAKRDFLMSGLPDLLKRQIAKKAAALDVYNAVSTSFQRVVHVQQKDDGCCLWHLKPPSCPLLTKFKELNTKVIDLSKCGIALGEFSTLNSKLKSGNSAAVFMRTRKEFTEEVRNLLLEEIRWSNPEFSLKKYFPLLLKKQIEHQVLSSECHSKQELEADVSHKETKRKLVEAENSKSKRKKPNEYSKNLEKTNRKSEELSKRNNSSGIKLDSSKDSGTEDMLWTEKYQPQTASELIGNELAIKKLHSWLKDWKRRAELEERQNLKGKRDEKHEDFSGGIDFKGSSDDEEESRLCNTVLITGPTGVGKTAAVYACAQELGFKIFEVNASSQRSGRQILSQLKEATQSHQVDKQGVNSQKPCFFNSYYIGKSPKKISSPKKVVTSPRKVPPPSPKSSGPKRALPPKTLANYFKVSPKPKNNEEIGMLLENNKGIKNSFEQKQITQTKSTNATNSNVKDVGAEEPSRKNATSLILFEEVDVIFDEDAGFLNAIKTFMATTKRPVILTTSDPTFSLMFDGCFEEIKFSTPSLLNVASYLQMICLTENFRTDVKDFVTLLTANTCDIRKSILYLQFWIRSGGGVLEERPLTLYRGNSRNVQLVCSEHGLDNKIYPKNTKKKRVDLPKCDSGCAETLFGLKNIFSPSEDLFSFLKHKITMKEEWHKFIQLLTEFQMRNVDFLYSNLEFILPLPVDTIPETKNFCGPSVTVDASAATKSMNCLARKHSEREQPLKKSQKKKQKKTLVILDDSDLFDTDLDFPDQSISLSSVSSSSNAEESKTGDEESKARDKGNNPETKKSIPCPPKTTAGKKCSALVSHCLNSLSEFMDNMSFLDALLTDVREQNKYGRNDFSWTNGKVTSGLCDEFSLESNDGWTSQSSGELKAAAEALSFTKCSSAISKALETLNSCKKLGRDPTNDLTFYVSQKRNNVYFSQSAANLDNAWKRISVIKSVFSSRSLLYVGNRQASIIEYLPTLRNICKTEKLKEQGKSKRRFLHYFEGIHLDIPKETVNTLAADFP
Chain of phosphoglycerate mutase (Leishmania major) (Q4Q090 1-553): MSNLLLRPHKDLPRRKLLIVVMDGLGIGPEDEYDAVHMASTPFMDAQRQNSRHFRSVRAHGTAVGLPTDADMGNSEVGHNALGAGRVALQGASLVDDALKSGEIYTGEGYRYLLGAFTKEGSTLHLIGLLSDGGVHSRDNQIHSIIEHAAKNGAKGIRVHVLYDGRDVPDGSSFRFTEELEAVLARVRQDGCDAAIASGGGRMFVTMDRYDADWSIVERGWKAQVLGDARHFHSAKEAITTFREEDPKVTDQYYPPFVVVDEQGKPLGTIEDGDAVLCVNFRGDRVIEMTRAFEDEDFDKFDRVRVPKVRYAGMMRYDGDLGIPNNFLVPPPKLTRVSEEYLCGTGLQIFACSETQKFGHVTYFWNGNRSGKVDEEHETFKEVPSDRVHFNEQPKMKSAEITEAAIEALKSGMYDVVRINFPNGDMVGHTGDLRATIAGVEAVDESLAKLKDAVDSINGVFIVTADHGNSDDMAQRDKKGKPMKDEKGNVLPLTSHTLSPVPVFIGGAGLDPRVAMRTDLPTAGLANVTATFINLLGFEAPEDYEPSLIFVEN
Chain of Phosphoglycerate kinase, glycosomal (Trypanosoma brucei brucei) (P07378 whole entry, looked up): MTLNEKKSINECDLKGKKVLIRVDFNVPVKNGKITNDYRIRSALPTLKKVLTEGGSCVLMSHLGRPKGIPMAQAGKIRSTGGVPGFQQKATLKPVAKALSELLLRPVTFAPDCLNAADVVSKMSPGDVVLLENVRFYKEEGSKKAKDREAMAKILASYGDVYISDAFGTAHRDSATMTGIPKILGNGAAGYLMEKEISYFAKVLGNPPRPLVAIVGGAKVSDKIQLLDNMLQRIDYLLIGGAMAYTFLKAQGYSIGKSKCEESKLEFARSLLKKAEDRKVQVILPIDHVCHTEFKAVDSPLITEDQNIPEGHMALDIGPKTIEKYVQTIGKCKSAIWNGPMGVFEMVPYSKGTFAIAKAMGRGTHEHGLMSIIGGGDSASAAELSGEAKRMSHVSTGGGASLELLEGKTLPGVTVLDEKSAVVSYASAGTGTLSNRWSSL

Consider `CC(NC(C)(C)C)C(=O)c1cccc(Cl)c1` (stereo unspecified), for which the Potency entry in test [1], in [2] and in test [5] was “inactive” each time. Moreover, the call in [3], in [4], in [6], in test [7], in test [8] and in test [10] was inactive. For the same molecule, the outcome in test [11], in test [12], in test [13], in test [14], in [15] and in test [16] was inactive. For the same molecule, in [9], the activation is -0.188% (inactive). Further, in test [10], the viability change came out at 5.02%.

Consider `Cc1ncsc1CCCl`, for which the Potency result in [1], in test [2] and in test [5] was “inactive” throughout. The molecule was classed as inactive in [3], in [6], in [17], in test [7], in [8] and in test [10]. The molecule was called inactive in test [13], in test [14], in test [15] and in [16]. Besides, the viability change in test [10] amounted to 6.84%.

Turning to `O=C1c2ccccc2C(=O)c2ccccc21`, the outcome in test [17] was inactive.

In the case of `CC(C)(C)NCC(O)c1ccccc1Cl` (stereo unspecified), the Potency result in test [1], in test [2] and in test [5] was “inactive” each time. For the same molecule, the outcome in test [3], in test [4], in [18], in test [19], in [6] and in test [17] was inactive. Besides, the call in test [7], in [8], in test [10], in test [11], in test [12] and in [13] was inactive. The outcome in [14], in test [15] and in test [16] was inactive. For the same molecule, the activation in test [9] is 0.312% (inactive). Further, in test [10], the viability change is 0.543%.

Consider `NCCc1ccc(O)cc1`, for which the Potency entry in test [1], in test [2] and in [5] was “inactive” in each case. Further, the call in [3], in [4], in test [18], in [19], in [6] and in test [7] was inactive. In addition, the result in [8], in test [10], in test [11], in test [12], in test [13] and in [14] was inactive. The molecule was called inactive in test [15] and in test [16]. For the same molecule, in [9], the activation is 1.31% (inactive). Moreover, the viability change in test [10] is -8.88%.
